mcGAS inh: cyclic GMP-AMP synthase inhibitors, mouse, primary biochemical chemiluminescence | Q8C6L5 | recombinant cGAS, Kinase-Glo ATP depletion luminescence | inhibition, % at 12.5 µM | 160,000 tested, 0.15% active | AID 1259399, 2018;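 further: 0% = negative control wells and 100% = reference inhibitor with no enzyme activity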
Target sequence (Q8C6L5 whole entry, looked up): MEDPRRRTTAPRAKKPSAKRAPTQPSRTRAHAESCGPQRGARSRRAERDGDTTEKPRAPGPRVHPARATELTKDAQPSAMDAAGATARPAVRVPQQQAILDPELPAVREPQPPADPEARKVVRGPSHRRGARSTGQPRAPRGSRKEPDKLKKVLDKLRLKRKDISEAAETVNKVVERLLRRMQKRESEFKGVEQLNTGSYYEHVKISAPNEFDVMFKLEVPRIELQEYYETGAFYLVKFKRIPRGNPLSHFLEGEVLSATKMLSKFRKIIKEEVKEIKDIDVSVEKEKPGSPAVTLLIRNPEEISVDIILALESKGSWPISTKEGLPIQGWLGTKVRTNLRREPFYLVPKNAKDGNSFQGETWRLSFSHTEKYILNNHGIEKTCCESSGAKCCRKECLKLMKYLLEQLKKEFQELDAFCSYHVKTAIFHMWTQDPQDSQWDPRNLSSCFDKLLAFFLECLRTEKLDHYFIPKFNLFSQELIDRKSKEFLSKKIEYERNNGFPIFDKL
NPYLR7 agonist: agonists of mosquito NPYLR7 receptor, primary screen, cell-based, Aedes aegypti, calcium fluorescence, mosquito biting behavior; Aedes aegypti neuropeptide Y-like receptor 7 (NPYLR7); HEK293T NPYLR7/Galpha15, GCaMP6s calcium fluorescence; activation, % at 10 µM; 270,000 tested, 0.15% active; AID 1259423, 2018; in the data active means activation above about 40%;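 further: 0% = vehicle and 100% = reference agonist at the receptor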
hcGAS lum: Primary biochemical luminescence assay for human cyclic GMP-AMP synthase inhibitors; recombinant h-cGAS, ATP depletion, Kinase-Glo luminescence; inhibition, % at 12.5 µM; 290,000 tested, 0.081% active; AID 1259398, 2018;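 further: 0% = vehicle reaction and 100% = reaction without DNA for no activity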
Starred values were filed as active, the others as inactive; ! = not active in a repeat. Most compounds without a hit are left out; they make up all but 0.24% or so of the library. Unless noted, no stated cut-off is given here; in the data, active means inhibition above about 40%; inactive means the rest.

Screening CC(NCC1CCC1)c1ccccc1 (configuration not stated) returned NPYLR7 agonist -7 and hcGAS lum -3.
`Cc1cc(C(=O)NC(c2ccccc2)c2ccccc2)n2nc(C(C)(C)C)cc2n1` gave mcGAS inh 59*, NPYLR7 agonist 21 and hcGAS lum -3.
For COc1cccc(-c2nnc(NC(=O)c3ccc(S(=O)(=O)N(C)CC4CCCO4)cc3)o2)c1 (configuration not stated) the results were NPYLR7 agonist -3 and hcGAS lum -7.
`Cc1nn(CN(CCC#N)CCC#N)c(=S)s1` gave mcGAS inh -5, NPYLR7 agonist 2 and hcGAS lum -2.
For CCC(C)NC(=O)c1nn(-c2ccc(C(C)C)cc2)c(=O)n(Cc2ccccc2C)c1=O (configuration not stated) the results were mcGAS inh -6, NPYLR7 agonist -1 and hcGAS lum -8.
`CC(Oc1ccc(C#N)cc1)C(=O)N/N=C\C=C\c1ccco1` (configuration not stated) gave NPYLR7 agonist -3 and hcGAS lum -1.
CCOc1ccc2nc3cc(N)ccc3c(N)c2c1 was read as NPYLR7 agonist 72* and hcGAS lum 99*.
CN(C)c1ccc(C(=O)N2CCN(c3nc4nccc(-c5ccc(Cl)c(Cl)c5)n4n3)CC2)cc1 was read as mcGAS inh 3, NPYLR7 agonist 4 and hcGAS lum 0.
Screening CN(C)S(=O)(=O)N(CC(N)=O)c1ccccc1 returned mcGAS inh -5, NPYLR7 agonist 2 and hcGAS lum -5.
For CCOC(=O)c1sc(NC(=O)CSc2nnc(C)s2)c(C(=O)OCC)c1C the results were mcGAS inh 61*, NPYLR7 agonist -4 and hcGAS lum -4.
Screening OC(c1ccccc1)=c1ccc2cccc3ncnc1c23 returned NPYLR7 agonist 2 and hcGAS lum -6.
COc1ccc(S(=O)(=O)NCC2CCCN(C(=O)C3CCOCC3)C2)cc1 (configuration not stated) was read as mcGAS inh -4, NPYLR7 agonist -1 and hcGAS lum -2.
`COc1ccc(-c2coc3cc(O)ccc3c2=O)c(O)c1O` gave mcGAS inh 68* and hcGAS lum 51*.
`O=[N+]([O-])c1ccc2nc(C(F)(F)F)[nH]c2c1` gave NPYLR7 agonist 12 and hcGAS lum 41*.
`Cc1c(C(=O)NC(C)C)cc(-c2ccc(Cl)cc2)n1-c1ccc(F)cc1F` gave mcGAS inh -5, NPYLR7 agonist 13 and hcGAS lum -4.
Screening CC(N)=C(C#N)C(=O)Cn1cc(C(F)(F)F)cc(Cl)c1=O returned NPYLR7 agonist 14 and hcGAS lum -4.
COc1ccc(OC)c(CCNc2nc3cnc(-c4ccc5c(c4)OCO5)cc3n2C)c1 was read as mcGAS inh 15, NPYLR7 agonist 71* and hcGAS lum -7.
N#CC(C#N)=C1C=C2C=C(N3CCCCCC3)CCC2CC1 (configuration not stated) was read as mcGAS inh -4, NPYLR7 agonist 673* and hcGAS lum -6.
Screening CNc1cc(-c2ccc(CN)cn2)c2cc[nH]c2n1 returned mcGAS inh -10, NPYLR7 agonist 24 and hcGAS lum -2.
N#CC(C(=O)COc1cc(F)ccc1F)c1nc2ccccc2s1 (configuration not stated) was read as NPYLR7 agonist 9 and hcGAS lum -9.
Screening O=C(O)c1cc(Br)c2ccccc2c1O returned mcGAS inh 68*, NPYLR7 agonist -6 and hcGAS lum 39.
For Cc1ccc(N2NC(=O)/C(=C/c3cccc(OC(=O)c4cccs4)c3)C2=O)cc1Cl the results were mcGAS inh 53*, NPYLR7 agonist 0 and hcGAS lum 0.
For CCCC(O)CN(Cc1ccc2c(c1)OCO2)Cc1cc(C)ccc1C (configuration not stated) the results were mcGAS inh -7, NPYLR7 agonist 22 and hcGAS lum -7.
Screening CCCCCn1c(=O)c2c(nc3n2CCN3c2ccccc2)n(C)c1=O returned NPYLR7 agonist 4 and hcGAS lum -5.
Screening COc1cn(CC(=O)NC(C)C)c(CSc2ncccn2)cc1=O returned mcGAS inh -9, NPYLR7 agonist -3 and hcGAS lum -5.

Source: PubChem BioAssay
